This is a sample that favours compounds with a hit; in the whole collection about 2.2% have one here.
LMP1 NFkB inh: Epstein-Barr LMP1 NF-kappaB reporter inhibition; LMP1-induced NF-kappaB luciferase reporter cells, luminescence; inhibition, % at 12.5 µM; actives 0.69% (n = 350,000); in the data active = inhibition above about 41%;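 also: 0% = neutral control wells and 100% = reference inhibitor control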
TRPM1 prom inh: inhibitors of MITF-driven TRPM1 promoter in melanoma cells. inhibition, % at 12.5 µM. AID 488899. SK-MEL-5 TRPM1 promoter luciferase, 24 h. actives 0.83% (n = 330,000);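 active = mean inhibition across replicates of 60% or more, whatever share of single replicates reaches that level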
EWS-Fli block: inhibitors of EWS/Fli oncoprotein transcriptional activity; inhibition, % at 12.6 µM; AID 651661; actives 0.67% (n = 350,000); A673 NR0B1-luciferase reporter, viability-normalised;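 active = mean inhibition of at least 50% after viability correction, with every replicate also passing that limit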;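 also: firefly luciferase signal divided by Alamar Blue viability fluorescence both relative to DMSO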
PAX8 inh HTS: lowers PAX8-driven luciferase in RMG-I cells; RMG-I TPO-luciferase reporter, SteadyGlo, 24 h; inhibition, % at 12.6 µM; actives 1.2% (n = 360,000); AID 652154;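 active = mean replicate inhibition at least 60% with every replicate also reaching 60%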;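 also: luciferase light reporting Pax8 driven TPO promoter activity; plate controls were median of neutral control wells for no effect and mitoxantrone controls for full effect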
Shn3 inh set2: Schnurri-3 reporter inhibition in Clone20 osteoblasts. Clone20 osteoblast Shn3 3'UTR firefly luciferase, 24 h. inhibition, % at 12.5 µM. AID 588674. actives 0.52% (n = 360,000);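 active = mean inhibition of at least 75% with every replicate also reaching 75%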;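 also: 0% = median of neutral control wells and 100% = pilot-screen positive control compound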
LGR2 inh: Drosophila LGR2 receptor signaling inhibition; actives 0.35% (n = 380,000); HEK293 LGR2, CRE-luciferase, bursicon-stimulated, 4 h; inhibition, % at 9.99 µM;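 active = drop in luminescence signal, shown as inhibition above about 50% in the replicate tests, limit read from the data, passing the limit was not always enough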;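 also: agonist challenge used bursicon conditioned medium at about half maximal strength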
* hit, by the source's call; / = not tested or not shown; ! = not confirmed by another sample.

SMILES	LMP1 NFkB inh	TRPM1 prom inh	EWS-Fli block	PAX8 inh HTS	Shn3 inh set2	LGR2 inh
CCOC(=O)c1c(NC(C)=O)sc2c(OCC(O)CNC(C)(C)C)c(Br)ccc12 (configuration not stated)	-4	72*	/	32	-21	10
O=[N+]([O-])c1ccc2c(c1)oc1ccccc12	3	3	/	-5	-6	/
O=C(C[C@@H]1C=C[C@H](NC(=O)Nc2ccc(C(F)(F)F)cc2)[C@H](CO)O1)NCCN1CCCC1	/	/	-10	75*	/	-33
N#C[C@H]1[C@H](c2ccc(C#Cc3ccccc3F)cc2)[C@H](CO)N1C(=O)C1CCCC1	/	/	1	/	/	104*
O=C(C=Cc1ccccn1)c1ccccc1O	6	88*	2	-13	-17	-1
CC(=O)c1c(C)[nH]c(C(=O)Nc2nc(-c3ccc(Cl)cc3)cs2)c1C	23	5	/	-23	-19	2
COc1ccc(-c2ccc(C3[C@H]4CNC[C@@H]3N4C(=O)Nc3cccc(OC)c3)cc2)cc1 (some centres not stated)	/	/	59*!	0	/	-14
COc1ccc2[nH]c(=O)c(CN(CCN3CCCC3)C(=O)Nc3ccccc3Cl)cc2c1	20	-23	/	/	7	/
CCn1cc(C(=O)NC(C)C23CC4CC(CC(C4)C2)C3)cn1 (configuration not stated)	3	12	1	30	-19	-3
C[C@@H]1CN([C@H](C)CO)C(=O)c2cc(NC(=O)Cc3ccccc3)ccc2O[C@@H](C)CCCCO[C@@H]1CN(C)Cc1ccc(Cl)c(Cl)c1	/	/	6	6	/	4
Cc1ccc(S(=O)(=O)N(C)C[C@H]2OCCCC[C@H](C)Oc3ccc(NS(=O)(=O)c4ccc(Cl)cc4)cc3C(=O)N([C@@H](C)CO)C[C@@H]2C)cc1	/	/	-26	89*	/	9
CCN(CC)CCNC(=O)c1ccc(NC(=O)c2cn(-c3ccc(F)cc3)nc2-c2cccc(OC)c2)cc1	-10	98*	59*	53	-9	2
COCC(=O)Nc1ccc2c(c1)C(=O)N(C)[C@@H]1CC[C@@H](CC(=O)NCc3cccc(F)c3)O[C@H]1CO2	/	/	4	11	/	3
O=C(/C=C/c1ccco1)Nc1nc(-c2ccccc2)cs1	-23	-51	-111	98*	-29	-18
CCC(=O)Nc1ccc2c(c1)C(=O)N(C)[C@H]1CC[C@H](CC(=O)NCCN3CCCCC3)O[C@@H]1CO2	/	/	4	10	/	-4
Cn1c(=N)n(CC(=O)O)c2ccccc21	0	1	/	/	-2	/
COc1ccc(-c2ccc3c(c2)[C@H]2[C@H](CCN2C(=O)C2CCCCC2)[C@H](CO)N3C)cc1	/	/	2	23	/	21
Cn1c(-c2ccccc2)cc2c3no[n+]([O-])c3ccc21	-7	32	/	/	92*	/
Cc1noc(C)c1S(=O)(=O)Nc1ccc2c(c1)C(=O)N([C@H](C)CO)C[C@H](C)[C@H](CN(C)C(=O)Nc1ccc(C(F)(F)F)cc1)OCCCC[C@H](C)O2	/	/	0	68*	/	-6
C[C@@H]1CN([C@@H](C)CO)S(=O)(=O)c2ccc(-c3ccccc3)cc2O[C@@H]1CN(C)C(=O)C1CC1	/	/	-4	/	/	11
Cc1ccc([C@H]2C[C@H](O)[C@@H](n3cc(-c4ccc(F)cc4)nn3)CN2Cc2cccs2)cc1	8	/	53*	57	33	8
C[C@@H]1CCCCO[C@H](CN(C)Cc2ccc(C(F)(F)F)cc2)[C@H](C)CN([C@@H](C)CO)C(=O)c2cc(NC(=O)c3ccccc3)ccc2O1	/	/	64*	85*	/	-4
CCCN1CCc2[nH]c(=S)[nH]c(=O)c2C1	-2	-7	-10	72*	18	-3
COCCOC(=O)N1C(=O)[C@@]2(c3ccccc31)[C@H](c1ccccc1OCCO)N1[C@H](c3ccccc3)[C@H](c3ccccc3)OC(=O)[C@H]1[C@@H]2C(=O)NC[C@H](O)c1ccccc1	/	/	6	109*	/	/
O=C([C@@H]1[C@@H](CO)[C@@H]2Cn3c(ccc(-c4cccnc4)c3=O)[C@H]1N2CC1CC1)N1CCCCC1	/	/	6	/	/	5
SMILES	LMP1 NFkB inh	TRPM1 prom inh	EWS-Fli block	PAX8 inh HTS	Shn3 inh set2	LGR2 inh
O=C(Nc1cccnc1)c1cc(-c2ccc3c(c2)OCO3)on1	-9	-23	/	/	-56	63*
CN1C(=O)c2cc(NC(=O)Nc3ccccc3)ccc2OC[C@H]2O[C@H](CC(=O)O)CC[C@H]21	/	/	-9	4	/	-9
Cc1cc(Nc2cccc(Cl)c2)nc(NCc2ccccc2)n1	1	10	14	8	87*	/
O=C(CN1CCOCC1)NCC[C@@H]1CC[C@@H](NC(=O)c2ccccc2F)[C@@H](CO)O1	/	/	1	-5	/	-1
COc1ccc(COc2cc(-c3cccc(OC)c3)nc3ccc(NC(=O)c4ccc(Cl)cc4)cc23)cc1	-14	11	57*	24	18	3
CCOC(=O)c1c(N)sc2c(OCC)c(Br)ccc12	-24	-7	-29	/	-18	-5
Cc1ccc(C(=O)N/C(=C\c2ccc(-c3cccc([N+](=O)[O-])c3)o2)C(=O)NCCCN(C)C)cc1	36	13	5	-5	12	/
O=C(C[C@H]1CC[C@@H](NC(=O)NC2CCCC2)[C@@H](CO)O1)NCc1ccc(F)cc1	/	/	0	-7	/	-6
O=C(N/N=C/c1ccsc1)c1cc(-c2cccs2)nc2ccccc12	-11	10	14	133*	6	10
O=C(N/N=C/c1ccc([N+](=O)[O-])s1)C(O)c1ccccc1 (configuration not stated)	-5	69*	36	48	17	-1
O=C(COC(=O)/C=C/c1ccco1)NCc1ccccc1	-6	4	4	-7	6	-8
CC(C)C[C@@H](CN1CCCC1CN1C(=S)NC[C@@H]1Cc1ccc(O)cc1)N1C[C@H](Cc2ccc(O)cc2)N(CCc2ccccc2)C1=S (some centres not stated)	7	35	7	71*	43	6
Oc1ccc(N=Nc2ccccc2C(F)(F)F)c2cccnc12	72*	73*	3	92*	90*	46
O=C1CC(c2ccco2)Cc2nc(Nc3nc(-c4ccccc4)c4ccccc4n3)ncc21 (configuration not stated)	77*	-5	/	/	-2	/
COc1ccccc1S(=O)(=O)N[C@@H]1CC[C@H](CCNC(=O)C2CCCC2)O[C@@H]1CO	/	/	11	-13	/	0
CCCNC(=O)N1CC2(C1)[C@H](c1ccccc1)[C@@H](CO)N2Cc1ccccn1	/	/	-9	-10	/	5
O=C(CSc1nnc(-c2ccc(F)cc2)c2ccccc12)Nc1cccc(Cl)c1	0	1	1	25	7	8
CN(C)C(=O)C[C@@H]1C[C@H]2c3cc(NS(=O)(=O)c4ccccc4)ccc3O[C@H]2[C@@H](CO)O1	/	/	-8	/	/	26
O=C(CN1CCN(S(=O)(=O)c2ccc(F)cc2)CC1)Nc1cccc(C(F)(F)F)c1	74*	-2	/	/	-4	-3
CCNC(=O)Nc1ccc2c(c1)C(=O)N(C)[C@@H]1CC[C@@H](CC(=O)NCCN3CCCC3)O[C@H]1CO2	/	/	-1	-15	/	16

High-throughput results as filed in PubChem BioAssay.
